# In PubChem BioAssay:
# The source made the active and inactive calls. Unless noted, the rule behind the calls is not given here.
# Key:
# [1] = test system: Wnt5a (protein binding on small-molecule microarray); test: small molecules binding Wnt5a protein – biophysical, small-molecule microarray, 635/667 nm fluorescence, primary screen (AID 1142); conditions: 635 nm fluorescence, higher = more signal;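 note: fluorescence read at 667 nm with signal to noise per printed feature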
# [2] = ATP-based viability of Huh7 replicon cells – cell-based, CellTiter-Glo luminescence, basal, 48 h, cytotoxicity control for HCV replication inhibitor project, primary screen (AID 1143); conditions: higher = more signal, called active from +8 up or from −8 down;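 note: Huh7 hepatoma cells carrying a hepatitis C replication reporter with no stimulus; test concentration not given here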
# [3] = Pseudomonas biofilm growth suppression – PAO1 strain, BacTiter-Glo luminescence, LB-PBS, primary screen (AID 1144); conditions: P. aeruginosa PAO1 biofilm, 12 h, higher = more signal
# [4] = basal CRE-LacZ reporter activity in PC12 – cell-based, unstimulated, primary screen (AID 1145); conditions: no forskolin, luminescence, 4.5 h, higher = more signal, called active from +8 up or from −8 down
# [5] = forskolin-driven CRE-LacZ activity in PC12 – cell-based, CRE-LacZ reporter, forskolin-stimulated, primary screen (AID 1146); conditions: luminescence, 4.5 h, higher = more signal, called active from +8 up or from −8 down;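 note: PC12 cells with 6xCRE LacZ reporter stimulated by forskolin 10 µM; beta-galactosidase reporter signal reflecting CREB driven transcription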
# [6] = target: Streptavidin (Streptomyces avidinii) (UniProt P22629); test: compounds binding control protein streptavidin – biophysical, small-molecule microarray, 635/667 nm fluorescence, artefact control for SMM compound annotation, primary screen (AID 1147); conditions: higher = more signal;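 note: signal reflects streptavidin binding to arrayed compounds as a control protein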
# Sequence of Streptavidin (Streptomyces avidinii) (P22629 whole entry, looked up): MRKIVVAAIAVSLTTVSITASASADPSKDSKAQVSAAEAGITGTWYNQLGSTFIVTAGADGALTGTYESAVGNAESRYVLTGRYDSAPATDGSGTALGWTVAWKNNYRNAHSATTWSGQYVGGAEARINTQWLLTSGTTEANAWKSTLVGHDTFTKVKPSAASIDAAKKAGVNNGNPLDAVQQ
# [7] = probe aInhba binding on compound microarray – biochemical, small-molecule microarray, 635/667 nm fluorescence, primary screen (AID 1148); conditions: higher = more signal;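 note: score merges 667nm spot fluorescence with signal-to-noise for antibody binding to printed compounds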
# [8] = target: Torsin-1A (Homo sapiens) (UniProt O14656); test: TOR1A wild-type binding on microarray – cell lysate, small-molecule microarray, lysate, 635/667 nm, primary screen (AID 1149); conditions: COS7 hTOR1A-WT lysate, 635 nm fluorescence, higher = more signal
# Sequence of Torsin-1A (Homo sapiens) (O14656 whole entry, looked up): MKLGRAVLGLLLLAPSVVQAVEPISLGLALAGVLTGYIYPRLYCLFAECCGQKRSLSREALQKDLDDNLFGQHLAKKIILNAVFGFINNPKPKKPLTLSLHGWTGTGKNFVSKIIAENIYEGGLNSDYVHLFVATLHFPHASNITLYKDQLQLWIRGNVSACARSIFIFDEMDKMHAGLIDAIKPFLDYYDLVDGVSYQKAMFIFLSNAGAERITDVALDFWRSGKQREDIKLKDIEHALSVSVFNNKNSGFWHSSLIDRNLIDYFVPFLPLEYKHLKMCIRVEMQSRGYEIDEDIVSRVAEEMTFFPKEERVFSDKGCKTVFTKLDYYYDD
# [9] = target: Torsin-1A (Homo sapiens) (UniProt O14656); test: torsin A mutant lysate binding on microarrays – cell lysate, small-molecule microarray, COS7 lysate, 635/667 nm fluorescence, primary screen (AID 1150); conditions: COS7 hTOR1A mutant lysate, 635 nm fluorescence, higher = more signal;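 note: score pools 667 nm emission and signal to noise measuring lysate protein binding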
# [10] = test system: Sonic hedgehog protein (Shh); test: Sonic hedgehog microarray binding compounds – biochemical, small-molecule microarray, 635/667 nm fluorescence, primary screen (AID 1151); conditions: 635 nm fluorescence, higher = more signal;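 note: Shh protein binding to compounds spotted on small-molecule microarray slides; score combines spot fluorescence intensity with signal-to-noise across triplicate slides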
# [11] = optical density shifts of acrAB sulA E. coli – strain DRC41, OD650, 48 h, E. coli filamentation inducer project, primary screen (AID 1152); conditions: higher = more signal, called active from +8 up or from −8 down;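 note: E. coli MC1000 strain DRC41 lacking acrAB efflux pump and sulA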
# [12] = probe aLefty1 binding on compound microarray – biochemical, small-molecule microarray, 635/667 nm fluorescence, primary screen (AID 1153); conditions: higher = more signal;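 note: score merges spot fluorescence with signal-to-noise ratio from the scanned slide images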
# [13] = plasmodial surface anion channel blockers, osmotic lysis – cell-based, P. falciparum Indochina, OD700, 1 h, primary screen (AID 1154); conditions: P. falciparum Indochina infected RBC osmotic lysis, higher = more signal, called active from +8 up or from −8 down
# [14] = plasmodial surface anion channel blockers, osmotic lysis – cell-based, P. falciparum Indochina, OD700, 2 h, primary screen (AID 1155);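 note: lysis reports solute entry through the parasite surface anion channel PSAC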; conditions: P. falciparum Indochina infected erythrocytes, higher = more signal, called active from +8 up or from −8 down
# [15] = changes in parasitized red cell lysis, either direction – P. falciparum Indochina, OD700, 3 h, PSAC antagonist project, primary screen (AID 1156); conditions: P. falciparum-infected erythrocytes, osmotic lysis, higher = more signal, called active from +8 up or from −8 down
# [16] = plasmodial surface anion channel blockers, osmotic lysis – cell-based, P. falciparum Indochina, OD700, 18 h, primary screen (AID 1157); conditions: P. falciparum Indochina infected erythrocytes, osmotic lysis OD700, 18 h; higher = more signal, called active from +8 up or from −8 down
# [17] = S6 kinase pathway phospho-S6 level changes – cell-based, A549, cytoblot, luminescence, serum-stimulated, primary screen (AID 1158); conditions: 5 h, higher = more signal;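 note: serum-stimulated A549 lung adenocarcinoma cells; signal is phosphorylated S6 detected by cytoblot immunostaining with HRP secondary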
# [18] = target: NADPH oxidase 2 (Homo sapiens) (UniProt P04839); test: compounds shifting NOX2 Amplex Red fluorescence – cell-based, HEK293-NOX2, PMA-stimulated, NOX inhibitor project, primary screen (AID 1159); conditions: 45 min, higher = more signal, called active from +8 up or from −8 down; note: test concentration not given here
# Sequence of NADPH oxidase 2 (Homo sapiens) (P04839 whole entry, looked up): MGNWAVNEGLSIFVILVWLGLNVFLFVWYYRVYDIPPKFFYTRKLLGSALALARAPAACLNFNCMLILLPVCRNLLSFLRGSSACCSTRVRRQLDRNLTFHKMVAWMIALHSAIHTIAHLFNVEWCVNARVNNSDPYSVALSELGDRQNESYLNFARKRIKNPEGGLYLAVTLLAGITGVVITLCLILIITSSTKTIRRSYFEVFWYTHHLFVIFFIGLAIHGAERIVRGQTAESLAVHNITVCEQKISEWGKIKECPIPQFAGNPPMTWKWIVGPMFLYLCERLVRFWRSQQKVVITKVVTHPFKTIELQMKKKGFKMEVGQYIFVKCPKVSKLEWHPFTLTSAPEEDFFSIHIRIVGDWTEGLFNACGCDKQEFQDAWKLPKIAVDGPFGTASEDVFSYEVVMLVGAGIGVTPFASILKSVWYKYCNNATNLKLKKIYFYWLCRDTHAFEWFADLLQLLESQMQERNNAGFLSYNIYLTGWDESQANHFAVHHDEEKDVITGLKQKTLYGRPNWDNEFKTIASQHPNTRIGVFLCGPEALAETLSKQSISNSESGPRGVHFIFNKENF
# [19] = target: NADPH oxidase 4 (Homo sapiens) (UniProt Q9NPH5); test: compounds shifting NOX4 Amplex Red fluorescence – cell-based, HEK293-NOX4, tetracycline-induced, NOX inhibitor project, primary screen (AID 1160); conditions: HEK293-NOX4, Amplex Red H2O2 fluorescence, 45 min; higher = more signal, called active from +8 up or from −8 down
# Sequence of NADPH oxidase 4 (Homo sapiens) (Q9NPH5 whole entry, looked up): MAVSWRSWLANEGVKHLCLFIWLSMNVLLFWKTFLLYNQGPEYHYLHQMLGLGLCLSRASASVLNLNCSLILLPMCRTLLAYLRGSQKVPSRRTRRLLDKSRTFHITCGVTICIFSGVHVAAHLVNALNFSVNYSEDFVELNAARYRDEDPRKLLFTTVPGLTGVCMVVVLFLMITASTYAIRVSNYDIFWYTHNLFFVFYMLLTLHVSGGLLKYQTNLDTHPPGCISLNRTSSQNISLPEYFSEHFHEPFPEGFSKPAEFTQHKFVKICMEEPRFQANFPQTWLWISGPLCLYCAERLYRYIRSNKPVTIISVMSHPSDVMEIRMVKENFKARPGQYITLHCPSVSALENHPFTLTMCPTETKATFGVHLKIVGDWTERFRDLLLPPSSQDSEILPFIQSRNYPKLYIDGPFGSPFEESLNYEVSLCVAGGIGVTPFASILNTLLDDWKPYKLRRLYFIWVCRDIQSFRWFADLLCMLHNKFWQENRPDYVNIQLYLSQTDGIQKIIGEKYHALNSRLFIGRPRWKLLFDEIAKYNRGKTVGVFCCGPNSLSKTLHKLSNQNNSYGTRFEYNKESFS
# [20] = target: NADPH oxidase 5 (Homo sapiens) (UniProt Q96PH1); test: compounds shifting NOX5 Amplex Red fluorescence – cell-based, HEK293-NOX5, NOX inhibitor project, primary screen (AID 1161); conditions: HEK293-NOX5, ionomycin, 45 min, higher = more signal
# Sequence of NADPH oxidase 5 (Homo sapiens) (Q96PH1 whole entry, looked up): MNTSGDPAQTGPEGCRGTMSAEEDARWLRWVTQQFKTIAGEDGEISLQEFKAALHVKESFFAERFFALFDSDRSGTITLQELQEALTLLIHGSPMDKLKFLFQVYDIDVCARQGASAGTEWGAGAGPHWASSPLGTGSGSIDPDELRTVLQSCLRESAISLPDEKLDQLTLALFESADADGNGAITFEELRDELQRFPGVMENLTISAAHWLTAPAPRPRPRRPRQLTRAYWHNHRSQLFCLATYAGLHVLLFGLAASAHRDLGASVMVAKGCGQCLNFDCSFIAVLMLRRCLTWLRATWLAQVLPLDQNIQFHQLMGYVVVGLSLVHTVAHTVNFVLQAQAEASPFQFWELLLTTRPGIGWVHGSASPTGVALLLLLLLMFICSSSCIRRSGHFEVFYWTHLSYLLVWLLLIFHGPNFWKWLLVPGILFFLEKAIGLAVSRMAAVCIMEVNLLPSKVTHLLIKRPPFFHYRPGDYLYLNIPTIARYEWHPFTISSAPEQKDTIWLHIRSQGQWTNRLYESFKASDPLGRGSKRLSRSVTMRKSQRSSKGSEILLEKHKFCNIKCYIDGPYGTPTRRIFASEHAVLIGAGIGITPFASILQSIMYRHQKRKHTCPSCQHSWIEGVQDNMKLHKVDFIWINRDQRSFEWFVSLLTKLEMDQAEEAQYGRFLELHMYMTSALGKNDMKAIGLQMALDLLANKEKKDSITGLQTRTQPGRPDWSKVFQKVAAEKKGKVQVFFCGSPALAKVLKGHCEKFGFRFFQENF
Compound,composite z-score [1],z-score [2],z-score [3],z-score [4],z-score [5],composite z-score [6],composite z-score [7],composite z-score [8],composite z-score [9],composite z-score [10],z-score [11],composite z-score [12],z-score [13],z-score [14],z-score [15],z-score [16],z-score [17],z-score [18],z-score [19],z-score [20]
C=CCC(OC(C)=O)[C@@H]1[C@@H](N(Cc2ccc(-c3ccccc3)cc2)C(=O)c2cccc3ccccc23)c2cc(OCCCO)ccc2N1C(=O)Cc1ccc(OC)cc1 (stereo not given in full),0.0948,-1.62 (inactive),0.0108 (inactive),0.498 (inactive),-0.117 (inactive),0.0251,-0.0346,-0.476,0.127,0.586,-1.17 (inactive),0.568,0.53 (inactive),0.525 (inactive),0.375 (inactive),0.211 (inactive),-0.0451,-0.248 (inactive),-0.0822 (inactive),-2.28
CCCC[C@H]1C[C@@H]1[C@@H]1N(C(C)=O)[C@H](c2cccc(OC)c2)CC12CC2,-0.0718,-0.338 (inactive),0.824 (inactive),0.583 (inactive),-0.0157 (inactive),0.361,0.0111,-0.53,0.0852,-0.784,-1.17 (inactive),0.416,3.6 (inactive),0.984 (inactive),1.1 (inactive),0.692 (inactive),-0.168,-0.927 (inactive),0.998 (inactive),-2.9
CC(=O)OCC1C2CC[C@H]3C(OCc4ccc(F)cc4C(F)(F)F)OC[C@]4(C)[C@H]3C2=C(CN4C(=O)OC(C)(C)C)[C@H](C)C1COC(C)=O (stereo not given in full),1.21,-1.87 (inactive),-0.212 (inactive),0.0075 (inactive),1.85 (inactive),1.16,0.196,-0.172,1.67,-1.24,-2.4 (inactive),0.498,1.07 (inactive),0.678 (inactive),1.04 (inactive),0.593 (inactive),-0.239,-0.896 (inactive),-2.29 (inactive),-1.51
CC1CC/C=C\[C@H]2OC34C=CCN(c5ccc6ccccc6c5)C(=O)[C@H]3N(C(C)CO)C(=O)[C@@H]4C2C(=O)O1 (stereo not given in full),-0.786,-0.0174 (inactive),0.282 (inactive),-0.0899 (inactive),-0.0752 (inactive),-0.926,-0.0933,-0.538,-1.15,-0.254,-0.114 (inactive),-0.0933,0.856 (inactive),0.222 (inactive),0.927 (inactive),0.233 (inactive),-0.347,0.995 (inactive),-0.181 (inactive),1.58
CN(C)CCCNC(=O)[C@@]1(C)c2ccccc2C(=O)N(Cc2ccc(OC(F)(F)F)cc2)[C@H]1c1ccc(CO)cc1,-0.13,-2.14 (inactive),-1.04 (inactive),1.06 (inactive),-0.175 (inactive),-1.04,0.0778,-0.924,0.332,0.447,-0.796 (inactive),-0.104,1.53 (inactive),-0.103 (inactive),2.79 (inactive),0.328 (inactive),0.235,-0.607 (inactive),-0.303 (inactive),-1.63
CCOC(=O)C1=CC[C@@H](c2ccccc2)N(S(=O)(=O)c2ccc(C)cc2)[C@H]1c1ccccc1I,0.296,-2.69 (inactive),0.366 (inactive),0.566 (inactive),-0.226 (inactive),0.864,0.849,-0.315,0.507,0.239,-0.801 (inactive),1.24,1.18 (inactive),0.948 (inactive),-0.597 (inactive),0.631 (inactive),-0.94,0.62 (inactive),0.205 (inactive),0.721
N#Cc1ccc(-c2cccc(=O)o2)cc1,0.0017,0.454 (inactive),-0.131 (inactive),-0.163 (inactive),0.648 (inactive),0.427,0.085,0.435,0.0587,0.458,-0.729 (inactive),-0.0954,3.14 (inactive),1.15 (inactive),-0.598 (inactive),0.979 (inactive),-0.0905,0.191 (inactive),-1.72 (inactive),0.172
CCCCC(O)C1C=CC2C(=O)N(c3ccccc3)C(=O)C2N1Nc1ccc([N+](=O)[O-])cc1 (stereo not given),0.044,-3.32 (inactive),-2.08 (inactive),-0.219 (inactive),-0.176 (inactive),0.736,0.215,0.47,0.482,-0.61,0.372 (inactive),0.683,14.2 (active),1.38 (inactive),0.371 (inactive),-1.06 (inactive),0.581,-1.08 (inactive),-1.65 (inactive),-0.302
